The values that follow come from PubChem BioAssay (EPA / NIEHS).

Test [1] is described as follows: ATG_E_Box_CIS: Attagene CIS-FACTORIAL HepG2 Assay for human Enhancer Box (E-box) (AID 2282936). As to conditions: HepG2 E-box cis-reporter transcription, actives raise or lower the signal. Summed up:
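Fluorescent reporter fragments separated by capillary electrophoresis gave the signal; mRNA came from HepG2 cells transfected with cis-element reporters and treated 24 h. Curves fitted bidirectionally relative to DMSO controls.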

Test [2] can be described thus: ATG_M_61_CIS: Attagene CIS-FACTORIAL HepG2 Assay for M61 Transcription Factor (Internal Marker) (AID 2282937). Particulars: HepG2 Attagene CIS-FACTORIAL M61 internal marker reporter; actives raise or lower the signal. In outline:
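Readout is reporter mRNA by RT-PCR, fluorescent primer extension and capillary electrophoresis, with gain or loss fitted relative to DMSO. Transfected HepG2 cells carrying endogenous-TF-driven cis reporters were exposed to chemicals for 24 hours.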

The nature of test [3]: ATG_EGR_CIS: Attagene CIS-FACTORIAL HepG2 Assay for human Early Growth Response 1 (EGR1) (AID 2282938). As to conditions: HepG2 Attagene CIS-FACTORIAL EGR reporter mRNA; actives raise or lower the signal. In outline: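 After 24 h compound exposure, RNA from reporter-transfected HepG2 cells was reverse-transcribed, PCR-amplified, fluorescently labelled and resolved by capillary electrophoresis. EGR1 reporter transcript changes, up or down, were fitted against DMSO, reflecting endogenous transcription-factor activity.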

Test [4] in a line: ATG_M_19_CIS: Attagene CIS-FACTORIAL HepG2 Assay for M19 Transcription Factor (Internal Marker) (AID 2282939). Particulars: HepG2 Attagene CIS-FACTORIAL M19 internal marker reporter; actives raise or lower the signal. In outline: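 HepG2, MRTU transient transfection, 24 h dosing. Total RNA → RT-PCR → 6-FAM primer extension → HpaI digest → CE fluorescence. Bidirectional curve fit, DMSO negative control.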

Test [5] in a line: ATG_Ets_CIS: Attagene CIS-FACTORIAL HepG2 Assay for human Erythroblast Transformation Specific (ETS) (AID 2282941). As to conditions: HepG2 ETS cis-reporter transcription, actives raise or lower the signal. Summed up:
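Bidirectional fit versus DMSO of reporter mRNA signal, detected by RT-PCR and capillary electrophoresis in HepG2 cells transiently transfected with cis-element reporters and dosed 24 h.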

In test [6] the target is Hepatocyte nuclear factor 3-beta (Homo sapiens) (UniProt Q9Y261). As to the kind of experiment: ATG_FoxA2_CIS: Attagene CIS-FACTORIAL HepG2 Assay for human Forkhead box A2 (FOXA2) (AID 2282942). Particulars: HepG2 cis-reporter transcription factor activity, 24 h; actives raise or lower the signal. Summed up:
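Endogenous transcription factor activity is captured via cis-element-driven reporter transcripts in transfected HepG2. Total RNA taken at 24 h post-dosing; labelled RT-PCR products resolved by capillary electrophoresis. Gain or loss fitted versus DMSO.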

Test [7] in a line: ATG_FoxO_CIS: Attagene CIS-FACTORIAL HepG2 Assay for human Forkhead box O (FoxO) (AID 2282943). As to conditions: HepG2 Attagene cis-reporter, FoxO element, mRNA; actives raise or lower the signal. In outline: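 HepG2, transient MRTU transfection (cis element, endogenous TFs). Dose 24 h. TriZol RNA → oligo(dT) RT → PCR → 6-FAM primer extension → HpaI cut → CE. Gain/loss vs DMSO.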

The nature of test [8]: ATG_GATA_CIS: Attagene CIS-FACTORIAL HepG2 Assay for human GATA Binding Protein (AID 2282944). As to conditions: HepG2 GATA cis-element reporter, Attagene multiplex mRNA; actives raise or lower the signal. Summed up:
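Cells: HepG2, transiently transfected with cis-regulated reporter transcription units. Exposure: 24 h. Detection: RT-PCR plus capillary electrophoresis of FAM-labeled fragments. Analysis: bidirectional, DMSO as baseline.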

Test [9] can be described thus: ATG_GLI_CIS: Attagene CIS-FACTORIAL HepG2 Assay for human Zinc Finger Protein GLI1 (AID 2282945). As to conditions: HepG2, Attagene cis-factorial reporter mRNA, GLI element; actives raise or lower the signal. In outline: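 Bidirectional curve fits relative to DMSO, using reporter mRNA levels from RT-PCR plus capillary electrophoresis. Cells were HepG2 transiently carrying cis-regulated reporter constructs, harvested 24 h after dosing.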

Test [10] in a line: ATG_GRE_CIS: Attagene CIS-FACTORIAL HepG2 Assay for human Glucocorticoid Response Elements (GRE) (AID 2282947). As to conditions: HepG2 GRE cis-reporter, Attagene multiplex mRNA; actives raise or lower the signal. In outline: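 Multiplexed cis-reporter mRNA induction, HepG2, 24 h post-dose. RT-PCR, FAM-labelled, HpaI-digested amplicons by CE. Bidirectional fit vs DMSO.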
Test [11] is described as follows: ATG_M_32_CIS: Attagene CIS-FACTORIAL HepG2 Assay for M32 Transcription Factor (Internal Marker) (AID 2282949).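 Further: background control marker of the multiplexed CIS panel rather than a real target.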 As to conditions: HepG2 Attagene cis-factorial M32 reporter, mRNA; actives raise or lower the signal. Summed up:
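Using DMSO as baseline, bidirectional curve fits were applied to reporter mRNA signals. These came from transiently transfected HepG2 cells exposed for 24 h, with RNA analysed by RT-PCR, FAM primer extension, HpaI digestion and CE.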

In test [12] the target is Hepatocyte nuclear factor 6 (Homo sapiens) (UniProt Q9UBC0). Description: ATG_HNF6_CIS: Attagene CIS-FACTORIAL HepG2 Assay for human Hepatocyte Nuclear Factor 6 (HNF6) (AID 2282952). As to conditions: HepG2 Attagene cis-factorial HNF6 reporter transcription; actives raise or lower the signal. In outline: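 Twenty-four-hour chemical treatment of reporter-transfected HepG2 cells precedes RNA isolation, DNase-treated reverse transcription and PCR of reporter sequences. Labelled fragments are sized by capillary electrophoresis and fitted bidirectionally versus DMSO.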
Chain of Hepatocyte nuclear factor 6 (Homo sapiens) (Q9UBC0 whole entry, looked up, the tested form may be a part): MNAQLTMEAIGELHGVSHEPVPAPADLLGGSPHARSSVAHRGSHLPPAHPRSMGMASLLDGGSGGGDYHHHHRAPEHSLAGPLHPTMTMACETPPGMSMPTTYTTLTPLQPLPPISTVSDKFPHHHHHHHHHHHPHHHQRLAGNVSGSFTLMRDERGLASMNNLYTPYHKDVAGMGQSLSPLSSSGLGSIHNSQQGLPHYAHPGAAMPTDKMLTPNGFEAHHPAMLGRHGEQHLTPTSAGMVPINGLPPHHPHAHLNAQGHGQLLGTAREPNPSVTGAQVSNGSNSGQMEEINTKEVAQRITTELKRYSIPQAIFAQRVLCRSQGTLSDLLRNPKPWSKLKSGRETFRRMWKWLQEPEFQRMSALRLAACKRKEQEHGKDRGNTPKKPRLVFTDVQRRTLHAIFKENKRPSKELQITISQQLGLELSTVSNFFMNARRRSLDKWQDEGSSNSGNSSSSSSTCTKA

The target of test [13] is Heat shock factor protein 1 (Homo sapiens) (UniProt Q00613). As to the kind of experiment: ATG_HSE_CIS: Attagene CIS-FACTORIAL HepG2 Assay for human Heat Shock Transcription Factor 1 (HSE) (AID 2282953). As to conditions: HepG2 HSE cis-reporter, Attagene RNA transcription; actives raise or lower the signal. Summed up: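 Reporter mRNA induction in HepG2 is measured 24 h after dosing, using transiently transfected multiplexed cis-regulated reporter units. Signal comes from capillary electrophoresis of labelled RT-PCR products, with DMSO as negative control.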
Chain of Heat shock factor protein 1 (Homo sapiens) (Q00613 whole entry, looked up): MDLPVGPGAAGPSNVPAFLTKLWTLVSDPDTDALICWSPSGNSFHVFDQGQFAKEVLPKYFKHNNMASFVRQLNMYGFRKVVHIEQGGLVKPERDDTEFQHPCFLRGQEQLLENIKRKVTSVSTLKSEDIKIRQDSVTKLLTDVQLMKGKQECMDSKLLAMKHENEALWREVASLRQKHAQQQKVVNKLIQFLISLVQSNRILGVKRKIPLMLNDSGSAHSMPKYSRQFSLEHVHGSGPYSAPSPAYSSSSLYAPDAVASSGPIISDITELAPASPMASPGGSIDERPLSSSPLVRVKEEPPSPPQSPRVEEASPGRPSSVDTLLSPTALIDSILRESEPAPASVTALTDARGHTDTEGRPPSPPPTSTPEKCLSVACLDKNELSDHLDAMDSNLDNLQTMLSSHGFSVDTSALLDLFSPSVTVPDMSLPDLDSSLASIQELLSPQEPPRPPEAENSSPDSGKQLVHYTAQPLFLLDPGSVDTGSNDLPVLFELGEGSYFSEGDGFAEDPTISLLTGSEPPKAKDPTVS

A short description of test [14]: ATG_MRE_CIS: Attagene CIS-FACTORIAL HepG2 Assay for human Metal Responsive Element (MRE) (AID 2282954). As to conditions: HepG2 MRE cis-reporter transcription, Attagene multiplex; actives raise or lower the signal. Summed up: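 Multiplexed cis-reporter assay in human HepG2 liver cells, 24 h incubation with test chemical. Reporter transcripts measured by RT-PCR and capillary electrophoresis; values from bidirectional curve fitting versus DMSO.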

Test [15] is described as follows: ATG_ISRE_CIS: Attagene CIS-FACTORIAL HepG2 Assay for human Interferon Regulatory Factor 1 (IRF1) binding to an Interferon-Stimulated Response Element (ISRE) (AID 2282948). Particulars: HepG2 ISRE cis-reporter (Attagene), mRNA transcription readout; actives raise or lower the signal. In outline:
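Uses HepG2 liver cells transfected with cis-regulated reporters and measures mRNA 24 h post-dosing through RT-PCR, primer-extension labelling and capillary electrophoresis, with DMSO as negative control.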

Test [16] is described as follows: ATG_PBREM_CIS: Attagene CIS-FACTORIAL HepG2 Assay for human Phenobarbital-responsive Enhancer Module (PBREM) (AID 2282955). As to conditions: HepG2 PBREM cis-reporter, Attagene multiplexed transcription; actives raise or lower the signal. Summed up: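 Endogenous transcription factor activity was read from reporter transcripts in transiently transfected human HepG2 liver cells after 24 h dosing. RT-PCR products were fluorescently labelled, HpaI-cut and sized by capillary electrophoresis; activity fitted bidirectionally against DMSO baseline.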

Test [17] is described as follows: ATG_M_06_CIS: Attagene CIS-FACTORIAL HepG2 Assay for M06 Transcription Factor (Internal Marker) (AID 2282950). Particulars: HepG2 Attagene CIS-FACTORIAL M06 internal marker reporter; actives raise or lower the signal. Summed up: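 Measured 24 h post-dosing in transiently transfected HepG2 cells, this internal-marker endpoint reports reporter mRNA via RT-PCR with fluorescent primer extension and capillary electrophoresis. DMSO served as negative control and baseline for bidirectional fitting.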

Test [18] addresses Hypoxia-inducible factor 1-alpha (Homo sapiens) (UniProt Q16665). As to the kind of experiment: ATG_HIF1a_CIS: Attagene CIS-FACTORIAL HepG2 Assay for human Hypoxia Inducible Factor 1 (HIF1A) (AID 2282951). Particulars: HepG2 Attagene cis-factorial HIF1a reporter transcription; actives raise or lower the signal. In outline: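 Activity is fitted in both directions relative to DMSO. Reporter transcripts are read by RT-PCR, fluorescent primer extension and capillary electrophoresis after 24 h chemical treatment. The cells are HepG2 carrying transiently transfected cis-element-driven reporter units responding to endogenous factors.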

SMILES strings stand for the structures. Active and inactive are the calls of the source. How the source made its calls: active means hit-call score of the fitted dose curve at least 0.9, where 1 is the maximum; inactive means score below 0.9.

Chain of Hepatocyte nuclear factor 3-beta (Homo sapiens) (Q9Y261 whole entry, looked up): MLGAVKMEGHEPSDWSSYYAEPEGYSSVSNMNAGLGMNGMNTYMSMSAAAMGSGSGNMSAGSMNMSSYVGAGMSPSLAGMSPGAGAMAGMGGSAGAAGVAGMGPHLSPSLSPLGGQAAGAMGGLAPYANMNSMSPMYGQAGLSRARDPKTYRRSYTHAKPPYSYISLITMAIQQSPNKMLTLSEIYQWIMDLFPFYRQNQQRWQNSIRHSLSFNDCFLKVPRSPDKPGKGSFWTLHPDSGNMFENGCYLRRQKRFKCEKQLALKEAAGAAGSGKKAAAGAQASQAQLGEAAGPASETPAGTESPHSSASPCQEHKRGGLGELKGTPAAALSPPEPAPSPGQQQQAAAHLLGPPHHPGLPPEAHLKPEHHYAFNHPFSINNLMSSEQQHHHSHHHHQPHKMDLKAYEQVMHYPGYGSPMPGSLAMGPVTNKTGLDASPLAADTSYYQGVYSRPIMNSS
Chain of Hypoxia-inducible factor 1-alpha (Homo sapiens) (Q16665 whole entry, looked up): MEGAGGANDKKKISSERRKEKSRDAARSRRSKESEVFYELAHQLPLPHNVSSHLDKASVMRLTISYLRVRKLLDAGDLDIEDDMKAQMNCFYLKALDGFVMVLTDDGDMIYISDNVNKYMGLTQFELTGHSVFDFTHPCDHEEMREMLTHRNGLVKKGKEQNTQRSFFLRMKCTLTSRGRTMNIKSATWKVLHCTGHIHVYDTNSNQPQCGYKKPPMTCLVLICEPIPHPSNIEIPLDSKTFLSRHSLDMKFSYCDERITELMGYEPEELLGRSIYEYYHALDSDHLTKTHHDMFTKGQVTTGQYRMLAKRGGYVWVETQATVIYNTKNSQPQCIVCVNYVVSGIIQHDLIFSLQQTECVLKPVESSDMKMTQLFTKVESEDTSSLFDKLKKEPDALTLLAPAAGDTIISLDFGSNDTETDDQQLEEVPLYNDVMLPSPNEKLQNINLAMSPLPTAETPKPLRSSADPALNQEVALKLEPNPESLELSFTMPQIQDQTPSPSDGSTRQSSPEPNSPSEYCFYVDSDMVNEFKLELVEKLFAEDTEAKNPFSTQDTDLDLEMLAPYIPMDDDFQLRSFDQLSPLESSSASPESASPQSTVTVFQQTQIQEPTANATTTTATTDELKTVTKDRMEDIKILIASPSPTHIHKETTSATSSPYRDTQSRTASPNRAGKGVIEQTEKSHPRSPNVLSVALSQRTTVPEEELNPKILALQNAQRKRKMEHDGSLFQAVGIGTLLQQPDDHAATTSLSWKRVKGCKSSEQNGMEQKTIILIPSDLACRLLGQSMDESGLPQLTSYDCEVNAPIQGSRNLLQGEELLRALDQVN

In the case of `O=C(O)c1cc(N=Nc2ccc(S(=O)(=O)Nc3ccccn3)cc2)ccc1O`, the result in test [1], in test [2], in [3], in test [4], in test [5] and in test [6] was inactive. Moreover, the result in test [7], in test [8], in [9], in test [10], in [11] and in test [12] was inactive. Moreover, the compound was classed as inactive in test [13] and in test [14].

Consider `NC(=O)NO`, for which the result in [1], in [2], in [3], in test [4], in test [5] and in test [6] was inactive. Besides, the compound was called inactive in [7], in [8], in test [9], in test [10], in [15] and in [11]. Further, the compound was called inactive in test [12], in [13], in test [14] and in test [16].

For the compound `O=C(CCCCCCCCc1cccnc1)N1CCC(C=C(c2ccccc2)c2ccccc2)CC1`, the result in test [1], in test [5], in test [6], in test [7], in test [8] and in test [9] was inactive. Moreover, the compound was classed as inactive in test [10] and in [11]. Moreover, the AC50 was 59.8 µM (active) in [2]; 17 µM (active) in test [3]; 59.4 µM (active) in test [4]; 59.8 µM (active) in [17]; 1.37 µM (active) in [18]; 23.9 µM (active) in test [12]. Besides, the AC50 in test [13] was 15.9 µM (active); in test [14] it was 2.78 µM (active).

For the compound `CCCN(C1CCN(C(=O)C2CCNCC2)CC1)[C@@H]1CCc2ccc(OC)cc2C1`, the AC50 in test [1] is 45.1 µM (active); in [3], 100 µM (active); in test [7], 153 µM (active); in test [8], 152 µM (active); in [9] it was 153 µM (active); in test [15], 90.6 µM (active). Moreover, the AC50 in test [16] was 157 µM (active). For the same compound, the call in test [2], in test [4], in test [5], in test [6], in [10] and in test [11] was inactive. Besides, the compound was classed as inactive in test [17], in test [18], in test [12], in test [13] and in test [14].
